Test results published in PubChem BioAssay AID540357 (National Center for Advancing Translational Sciences (NCATS), 2011).
The source made the active and inactive calls.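 Rule for the calls: active = compounds whose fitted potency in the phosphatase confirmation test is under 20 µM; inconclusive = potency fitted but weaker than 20 µM; inactive = no potency could be fitted.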

What follows are compounds tested against Protein phosphatase EYA2 (Homo sapiens) (UniProt O00167) (assay: Inhibitors of Eya2ED: Hit Confirmation in Malachite Green Secondary Assay). Conditions: phosphopeptide, malachite green absorbance.
Chain of Protein phosphatase EYA2 (Homo sapiens) (O00167 whole entry, looked up): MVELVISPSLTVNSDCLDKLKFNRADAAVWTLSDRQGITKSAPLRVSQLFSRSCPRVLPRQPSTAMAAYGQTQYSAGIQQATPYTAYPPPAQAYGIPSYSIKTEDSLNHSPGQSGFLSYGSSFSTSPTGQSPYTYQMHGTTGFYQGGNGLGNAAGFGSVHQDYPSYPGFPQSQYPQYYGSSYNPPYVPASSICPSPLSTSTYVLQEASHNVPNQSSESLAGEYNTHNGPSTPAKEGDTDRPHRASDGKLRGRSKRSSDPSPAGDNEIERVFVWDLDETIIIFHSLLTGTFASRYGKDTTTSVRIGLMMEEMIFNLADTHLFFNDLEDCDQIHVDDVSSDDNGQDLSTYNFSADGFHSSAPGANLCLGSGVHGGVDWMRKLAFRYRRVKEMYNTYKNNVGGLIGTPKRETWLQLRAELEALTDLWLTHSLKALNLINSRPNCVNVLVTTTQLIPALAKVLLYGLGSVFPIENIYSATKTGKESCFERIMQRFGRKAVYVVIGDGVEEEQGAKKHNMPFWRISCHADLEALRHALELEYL
Source text: The Eya proteins (Eya1-4) were originally identified as essential co-activators of the Six1 transcription factor. […] Knockdown of Six1 decreases cancer cell proliferation and metastases in several different cancer models. […] A fluorescence-based HTS assay has been perfomed against the Molecular Libraries Small Molecule Repository (MLSMR) and has the AID 488837 in this database. In order to confirm the hits obtained from the primary screen several follow-up screens have been/will be carried out. This secondary screen uses a different substrate and a different detection method and will help eliminate false positives obtained from the primary screen. More specifically, this assay measures phosphatase activity by measuring inorganic phosphate, the product of the hydrolysis of the phosphate group on the protein substrate. The inorganic phosphate is detected with malachite green, which in strongly acid conditions, produces a complex which is green and is detected by absorbance. NIH Chemical Genomics Center [NCGC] NIH Molecular Libraries Probe Centers Network [MLPCN] MLPCN Grant: DA030559-01 Assay Submitter (PI): Rui Zhao, University of Colorado, Denver
Phospatase assay (25ul) was carried out in transparent, 96-well, half-area microplates. […] After 20 minute incubation at room temperature, the absorbance was read at 620nm using a Spectramax PLUS 384 plate reader by Molecular Devices. […]
With `CCNC(=S)NNC(=O)c1csc2ccccc12` the Potency was 16.8 µM (active).
